Results as given in PubChem BioAssay AID1345082 (National Center for Advancing Translational Sciences (NCATS), 2018).
Screen size: about 94,000 compounds; about 4,000 (4.3%) were called active. About 29% were inconclusive and are not listed. The entries come from a sample that favours actives as a whole. Unmarked numbers belong to inactive results. Calls follow the shape of the dose curve; as a rule, active = well fitted inhibition curve with a large enough effect; inconclusive = small, poorly fitted or top-dose-only effect; inactive = no such curve, though single readings can be large or run the other way.

Test: Cytotoxic Profiling in NIH 3T3 Cell Line of Diverse Libraries Using Quantitative High-Throughput Screening; also: nearly all actives have a fitted effect of over 55% in size
Conditions: NIH 3T3 viability, CellTiter-Glo ATP luminescence, 48-72 h; series mostly up to 96.7 µM; activity change, negative = cytotoxicity: at the top concentration
Method in brief: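 First NIH 3T3 cells are plated at 400 cells/well; next compound is pinned in; then plates incubate 48 or 72 hr at 37 °C; finally CellTiter-Glo is added and luminescence read after 10 min.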
% is scaled to controls: 0 for no effect and ±100 for the full control effect; potency is read from the fitted curve at half-maximal effect.

Structure (SMILES)	activity change, negative = cytotoxicity	Potency	outcome
CN1[C@@H](CCC(=O)N2CCCC2)CNC(=O)[C@@H]2[C@H]1CCN2Cc1ccc(S(C)(=O)=O)cc1	3.65%		
O=C(c1ccco1)N1Cc2[nH]cnc2C[C@H]1c1nc(-c2ccncc2)no1	-11.2% [at 138 µM]		
Cc1ccc(-n2nc3n(c2=O)CCN(C(=O)Cc2ccccn2)C3)cc1	-2.45%		
COc1ccccc1Nc1ccnc(N2CCC(NC(=O)NC(C)C)CC2)n1	-11.6%		
Cc1c(C(=O)N2C[C@@H](CN(C)C)C[C@H](CO)C2)n(C)c2c(C)cccc12			inactive
NC(=O)c1cccc(-c2ncc3c(n2)OCCN(c2cccc(C(F)(F)F)c2)C3=O)c1		15.8 µM (active)	
O=C(NCc1cccnc1)C1CCCN(c2cnn(Cc3ccccc3)c(=O)c2)C1 (stereo unspecified)	-24.1%		
O=C(NC1CCCCC1)C1CCCN(c2nccc(Nc3ccccc3F)n2)C1 (stereo unspecified)		14.1 µM (active)	
COc1ccccc1NC(=O)Cn1c(C)cc2nc3n(c(=O)c21)CCC3	-11.3%		
Cc1ccc(C(=O)N2CCC(c3n[nH]c(=O)n3Cc3ccc(F)cc3)CC2)cc1	-16.8%		
CCOc1ccccc1CN1CCc2nc(N3CCN(C)CC3)[nH]c(=O)c2CC1	-20.9%		
CCOc1cc(=O)n2c(c1C(=O)NCCc1ccccc1)CCCCC2	-1.68%		
COCC1CN(C)CC12CCN(C(=O)C1CCOCC1)CC2 (stereo unspecified)	-0.42%		
COCCn1c2c(c(=O)n1-c1ccccc1)CCN(Cc1cccc(C#N)c1)C2		100 µM (active)	
O=C(Cc1cccc(Cl)c1)N1CCC(c2nn(-c3ccc(Cl)cc3)c(=O)[nH]2)CC1		44.7 µM (active)	
COCCN1CCC2(CCC1=O)CCN(C(=O)Nc1cc(Cl)ccc1C)CC2	-17.5%		
CC(=O)NCCc1ncc(C)n1C1CCCCC1	-3.39%		
COc1ccc(OC2CCN(C(C)=O)CC2)c(C(=O)N(C)Cc2ccc3nccnc3c2)c1	-21.1%		
CC(C)c1ccc(CNC(=O)CCn2ccn3nc4c(c3c2=O)CCCC4)cc1	-28.9%		
COc1cccc(CN2CCN(C(=O)c3cnc4ccccn4c3=O)CC2=O)c1	-20.9%		
Cc1cccc(-c2cccc(CN3CCC(NC(=O)Cc4ccc(F)cc4)CC3)c2)c1		28.2 µM (active)	
O=C1NCCN(Cc2ccccc2)C1CC(=O)N1CCN(c2ccccc2)CC1 (stereo unspecified)	-1.32%		

Structure (SMILES)	activity change, negative = cytotoxicity	Potency	outcome
COc1ccc(CC(=O)Nc2cc(-c3cccnc3)nn2-c2ccccc2)cc1	-35.3%		
CCCN1CCN(C(=O)C2CCCN(c3cnn(Cc4ccccc4)c(=O)c3)C2)CC1 (stereo unspecified)	-15%		
COc1ccccc1-c1cc(-c2cn[nH]c2)c2cncn2c1		50.1 µM (active)	
O=C(C1CCCCN1Cc1ccc(-c2cccs2)cc1)N1CCOCC1 (stereo unspecified)	0.343%		
CN(C)C(=O)c1ccc2oc(-c3ccnc(Cl)c3)nc2c1		28.2 µM (active)	
COCCN1C(=O)CS(=O)(=O)C12CCN(C(=O)c1ccc(OC)cc1)CC2	-5.73%		
Cc1ccc(-c2cccc(CN3CCCC(NC(=O)c4ccc(C(F)(F)F)cc4)C3)c2)cc1Cl (stereo unspecified)	-4.84%		
O=C(NC1CC1)C1CCCN(c2nc3ncccc3o2)C1 (stereo unspecified)	-5.51% [at 138 µM]		
CC(C)CN1C(=O)COC[C@@H]1[C@H](O)c1ccc(NC(=O)Cc2ccccc2)cc1	-11.9% [at 138 µM]		
CNC(=O)[C@H]1C[C@H](Oc2cccnc2)CN1C(=O)c1ccccc1	-6.57%		
CCc1noc(-c2cccn3c(CNC(=O)C(CC)c4ccccc4)nnc23)n1 (stereo unspecified)	-7.72%		
CCOc1ccc(NC(=O)C2(Cc3cccnc3)CCCCC(=O)N2)cc1 (stereo unspecified)	-17.6%		
COc1ccc(C(=O)N2CCCN(C(=O)C3CC3)C(c3ccccc3)CC(=O)NCC2)cn1 (stereo unspecified)	-7.53%		
O=C1CCN([C@@H]2CCC[C@H]2O)c2cc3c(cc2CN1Cc1ccccc1)OCO3	-22.9%		
COCCOCc1nc(C2CCN(C(=O)c3ccncc3)CC2)no1	-9.28%		
O=C(NCc1ccc(F)c(F)c1)c1ccc2nnc(-c3cccnc3)n2c1			inactive
CN1[C@@H](CCC(=O)N2CCOCC2)CNC(=O)[C@@H]2[C@H]1CCN2Cc1ccc(S(C)(=O)=O)cc1			inactive
Cc1nc(-c2ccccc2OC2CN(C(=O)c3ccnn3C)C2)no1	-10.8%		
CN1CCCCCCN(C(=O)C2CCC2)[C@H]2CCC[C@H]2C1=O	-7.21%		
O=C(Nc1cccc(Cl)c1)c1cnc2c(c1)N(C(=O)CCc1ccccc1)CCC2	-20% [at 138 µM]		
CCCN1CC(Oc2ccc(-c3noc(C4CC4)n3)cc2)C1			inactive
COc1ccc(C(=O)NCc2nnc3cc(-c4nc(C)no4)ccn23)cc1	-12.2%		

Structure (SMILES)	activity change, negative = cytotoxicity	Potency	outcome
CS(=O)(=O)N1C[C@H]2CCN(C(=O)c3ccc(=O)[nH]c3)C[C@H]21	-12.6%		
N#Cc1ccc(CN2CCC3(COc4ncccc4[S+](=O)([O-])N3)C2)cc1 (stereo unspecified)	-19.9%		
COCC(=O)N[C@@H](Cn1ccc(=O)[nH]c1=O)C(=O)O	1.85% [at 230 µM]		
CC(=O)NC1CC2(CCN(C(=O)CCC(=O)O)CC2)c2ccccc21 (stereo unspecified)	2.38%		
CC(=O)N1CCCN(C(=O)C2CCCCN2Cc2ccc(-c3ccsc3)cc2)CC1 (stereo unspecified)	-22.7%		
CN1CCC(N2CC[C@H](c3nc4ccccc4s3)C2)CC1		35.5 µM (active)	
COC(=O)N1CCN(C(=O)c2cccc(-c3cccc(OC)c3)c2)CC1	-13.9%		
COC1C(=O)N(c2cccc(F)c2)C12CCN(C(=O)C1(c3ccccc3)CC1)CC2 (stereo unspecified)	-15.4%		
O=C1NC2(Cc3ccccc31)CN([S+](=O)([O-])c1cccc(C(F)(F)F)c1)C2	-11.6%		
O=C(CCCc1ccccc1)Nc1ccnn1C1CCN(C(=O)CCn2cncn2)CC1	-8.17%		
O=C(NC1CCN(c2cc(-c3ccc(F)cc3)[nH]n2)C1)c1cc2ccccc2[nH]1 (stereo unspecified)		39.8 µM (active)	
O=C(Nc1cccnc1)c1ccc2c(c1)OCCN(Cc1ncccn1)C2	-15.5% [at 138 µM]		
CC(C)(C)c1coc([C@@H]2COCCN2Cc2ccc(F)cc2)n1	-18.2% [at 138 µM]		
COCCNC(=O)C(C)[C@@H]1CC[C@@]2(C)CC[C@H](NC(=O)c3ccccc3)[C@@H](C)[C@@H]2[C@H]1O (stereo partly specified)	-1.63% [at 138 µM]		
O=C(N[C@H]1CCOC[C@H]1C1CCOCC1)c1scc2c1OCCO2	-0.0014%		
COc1ccc(C2Cn3cnc(-c4nc(-c5ccc(OC)cc5OC)no4)c3CO2)cc1 (stereo unspecified)		20 µM (active)	
CCOc1ccc(NC(=O)Cn2c(N3CCOCC3)nc(COC)cc2=O)cc1	-25%		
CC(C)C(=O)NCC12CCC=C1N(C)C(=O)CC2 (stereo unspecified)	-0.138%		
Cc1cc(N2CCC(NC(=O)c3cccc(N(C)C)c3)C2=O)ccc1F (stereo unspecified)	-13.1%		
CN(C)CCNC(=O)C[C@@H]1c2nc(NC(=O)c3ccc(C(C)(C)C)cc3)sc2C[C@@H]2[C@](C)(CO)[C@H](O)CC[C@]21C		25.1 µM (active)	
CC1=C[C@@H](CNCC(C)C)[C@H](C(C)C)C[C@H]1Cc1nc2c(C)cccc2[nH]1		39.8 µM (active)	
O=C(NCc1ccc(C(F)(F)F)cc1)c1ccc2nnc(-c3ccc(C(F)(F)F)cc3)n2c1		31.6 µM (active)	
